Data from PubChem BioAssay (NCI).
About 83,000 compounds went through this panel and 20% of them were active in at least one assay; those are over-represented in the sample as a whole.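 Testing used 96-well plates and a 48-hour single-concentration exposure. Example: -40 means 40% of the starting cells died.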 Active and inactive are the calls of the source. How the source made its calls: active means growth percent below 10; inactive means the rest.

Assays:
Assay in all cases: NCI-60 one-dose screen, 48 h (100 = growth as untreated, 0 = no growth, -100 = all killed)
Conditions in all cases: 10 µM unless noted
SK-MEL-2 melanoma = test system: SK-MEL-2 melanoma
EKVX NSCLC = test system: EKVX NSCLC
SN12C renal = test system: SN12C renal
UO-31 renal = test system: UO-31 renal
TK-10 renal = test system: TK-10 renal
ACHN renal = test system: ACHN renal
CAKI-1 renal = test system: CAKI-1 renal
A498 renal = test system: A498 renal
CCRF-CEM leukemia = test system: CCRF-CEM leukemia
MOLT-4 leukemia = test system: MOLT-4 leukemia

Measured: growth

CCOC(=O)c1cn2ncnc(Oc3ccc(NC(=O)NCCN4CCOCC4)c(Cl)c3)c2c1C
inactive: SK-MEL-2 melanoma 113% | EKVX NSCLC 96.3% | SN12C renal 95.8% | UO-31 renal 80.8% | TK-10 renal 98% | ACHN renal 99.5% | CAKI-1 renal 87.7% | A498 renal 85.2% | CCRF-CEM leukemia 96.6% | MOLT-4 leukemia 106%

CCCCOc1ccc(/C=N/NC(N)=S)cc1
inactive: SK-MEL-2 melanoma 85.1% | EKVX NSCLC 85.9% | SN12C renal 67.5% | UO-31 renal 43.7% | TK-10 renal 77.3% | ACHN renal 92.3% | CAKI-1 renal 83.7% | A498 renal 79.4% | CCRF-CEM leukemia 37.4% | MOLT-4 leukemia 46%

CC([C@H]1CCC2C3CCC4C(=O)C(NC=O)=CC[C@]4(C)C3CC[C@@]21C)N(C)C (stereo not given in full)
inactive: SK-MEL-2 melanoma 82.3% | EKVX NSCLC 30.5% | SN12C renal 42% | TK-10 renal 84.1% | ACHN renal 58.2% | CAKI-1 renal 57.6% | A498 renal 65.1% | CCRF-CEM leukemia 28.7% | MOLT-4 leukemia 41.2%
active: UO-31 renal -65%

Cc1nc2nc(SCC(=O)O)[nH]c2c(=O)[nH]1
inactive: SK-MEL-2 melanoma 96% | EKVX NSCLC 108% | SN12C renal 100% | UO-31 renal 92.2% | TK-10 renal 101% | ACHN renal 110% | CAKI-1 renal 99.2% | A498 renal 81.5% | CCRF-CEM leukemia 97.2% | MOLT-4 leukemia 103%

Cc1cc(Cl)ccc1NS(=O)(=O)c1ccc(-c2cnc(C3CC3)o2)cc1
inactive: SK-MEL-2 melanoma 80.4% | EKVX NSCLC 32.4% | SN12C renal 46.7% | UO-31 renal 45.8% | TK-10 renal 66.9% | ACHN renal 27.5% | CAKI-1 renal 43.4% | CCRF-CEM leukemia 22%
active: A498 renal -5.2% | MOLT-4 leukemia 2.78%

O=C1COCCN1c1ccc(NCc2cn(C(=O)c3ccc(Cl)cc3)c3ccccc23)cc1
active: TK-10 renal -26% | CAKI-1 renal -28.7% | A498 renal -88.9%
inactive: SK-MEL-2 melanoma 61.5% | EKVX NSCLC 83.9% | SN12C renal 74.9% | UO-31 renal 43.6% | ACHN renal 65.7% | CCRF-CEM leukemia 77.1% | MOLT-4 leukemia 85.7%

Cc1nc2ccccc2n1-c1ncnc2c1CC(C)c1ccccc1N2C (stereo not given)
inactive: SK-MEL-2 melanoma 78.3% | EKVX NSCLC 92.7% | SN12C renal 87.8% | UO-31 renal 71.3% | TK-10 renal 97.4% | ACHN renal 93.2% | CAKI-1 renal 79.9% | A498 renal 70.4% | CCRF-CEM leukemia 76.3% | MOLT-4 leukemia 60.3%

C=C1C(=O)O[C@H]2[C@H]1CC/C(COC(=O)CSCC(=O)OC/C1=C/CC[C@@]3(C)O[C@H]3[C@H]3OC(=O)C(=C)[C@@H]3CC1)=C\CC[C@@]1(C)O[C@@H]21
active: UO-31 renal 3.4% | TK-10 renal 9.84% | ACHN renal 2.35% | CCRF-CEM leukemia -7.55% | MOLT-4 leukemia -3.7%
inactive: SK-MEL-2 melanoma 68% | EKVX NSCLC 57.7% | SN12C renal 22.1% | CAKI-1 renal 76.4% | A498 renal 81.1%

CCCCn1c(=O)c(-c2cc(-c3ccc(Cl)cc3)nc(-c3ccc(Cl)cc3)c2)cc2cc(C)ccc21
inactive: SK-MEL-2 melanoma 118% | EKVX NSCLC 101% | SN12C renal 92.2% | UO-31 renal 86.2% | TK-10 renal 98.7% | ACHN renal 107% | CAKI-1 renal 94.8% | A498 renal 103% | CCRF-CEM leukemia 101% | MOLT-4 leukemia 105%

Cc1ccc(-c2cnc3sc(C(=O)NCCc4ccccc4)c(C)n23)cc1
inactive: SK-MEL-2 melanoma 108% | EKVX NSCLC 86.8% | SN12C renal 93.2% | UO-31 renal 75.1% | TK-10 renal 139% | ACHN renal 94.2% | CAKI-1 renal 94.1% | A498 renal 101% | CCRF-CEM leukemia 64.7% | MOLT-4 leukemia 87%

COc1ccc(-c2nc3sc(-c4ccc(Cl)cc4)cn3n2)cc1
active: SN12C renal 5.26% | UO-31 renal -7.46% | TK-10 renal -30.8% | ACHN renal -74% | CAKI-1 renal -3.32% | A498 renal -25.3%
inactive: SK-MEL-2 melanoma 106% | EKVX NSCLC 47.5% | CCRF-CEM leukemia 69.5% | MOLT-4 leukemia 82.6%

O=C1CCC/C=C\C[C@H]2C=CC(=O)/C2=C/C[C@H](CCc2cccc(C(F)(F)F)c2)O1
active: SK-MEL-2 melanoma -57.2% | EKVX NSCLC -47.6% | SN12C renal -37.9% | UO-31 renal -95.5% | TK-10 renal -68.9% | ACHN renal -85.1% | A498 renal -79.7% | CCRF-CEM leukemia 4.33% | MOLT-4 leukemia -18.6%
inactive: CAKI-1 renal 12.5%

NCCCNc1nc2ccccc2c2c(=O)c3cc(OC(F)(F)F)ccc3sc12
inactive: SK-MEL-2 melanoma 89.3% | EKVX NSCLC 67.9% | SN12C renal 41.3% | UO-31 renal 33.8% | TK-10 renal 64.7% | A498 renal 21.4%
active: ACHN renal -22.8% | CAKI-1 renal -72.7% | CCRF-CEM leukemia -2.58% | MOLT-4 leukemia -39.5%

CC(C)(C)NC(=O)C(OC(=O)c1cccc(Cl)c1)c1ccc(Cl)cc1 (stereo not given)
inactive: SK-MEL-2 melanoma 96.1% | EKVX NSCLC 109% | SN12C renal 101% | UO-31 renal 90.1% | TK-10 renal 93.2% | ACHN renal 107% | CAKI-1 renal 99.3% | A498 renal 83.1% | CCRF-CEM leukemia 103% | MOLT-4 leukemia 107%

C=C1CC[C@H](C(C)C)[C@@H]2[C@H]1[C@H]1CC(=C)[C@@H](O)CC[C@@](C)(O)[C@@H]2O1
inactive: SK-MEL-2 melanoma 80.9% | EKVX NSCLC 98.1% | SN12C renal 109% | UO-31 renal 82.6% | TK-10 renal 103% | ACHN renal 95.8% | CAKI-1 renal 95.1% | A498 renal 89.3% | CCRF-CEM leukemia 94% | MOLT-4 leukemia 119%

COc1ccc(-c2nnc(COc3ccc(Cl)cc3Cl)o2)cc1OC
active: EKVX NSCLC -15.8% | UO-31 renal -36.4% | TK-10 renal -8.66%
inactive: SK-MEL-2 melanoma 57.6% | SN12C renal 12.1% | ACHN renal 13.7% | CAKI-1 renal 57.7% | A498 renal 15.9% | CCRF-CEM leukemia 29.3% | MOLT-4 leukemia 54.3%

CCOC(=O)Nc1ccc(C(=O)/C=C/c2ccccc2)cc1
inactive: SK-MEL-2 melanoma 105% | EKVX NSCLC 105% | SN12C renal 87% | UO-31 renal 51.9% | TK-10 renal 103% | ACHN renal 102% | CAKI-1 renal 105% | A498 renal 92.1% | CCRF-CEM leukemia 91.6% | MOLT-4 leukemia 78.8%

Cc1cccc(NCc2cn(-c3ccc(C(=O)O)cc3)nc2-c2ccc(C(=O)O)cc2)n1
inactive: SK-MEL-2 melanoma 120% | EKVX NSCLC 102% | SN12C renal 101% | UO-31 renal 88% | TK-10 renal 102% | ACHN renal 103% | CAKI-1 renal 95.7% | A498 renal 95.5% | CCRF-CEM leukemia 104% | MOLT-4 leukemia 105%

COc1ccc(S(=O)(=O)n2cc(C3OC(c4cc(OC)c(OC)c(OC)c4)=NN3C(C)=O)c3ccccc32)cc1OC (stereo not given)
inactive: SK-MEL-2 melanoma 95.5% | EKVX NSCLC 78.9% | SN12C renal 88% | UO-31 renal 58.2% | TK-10 renal 94.9% | ACHN renal 85.3% | CAKI-1 renal 76.2% | A498 renal 117% | CCRF-CEM leukemia 73.4% | MOLT-4 leukemia 58.7%

COC(=O)[C@H](C)NC(=O)NC(=O)NC(=O)CI
inactive: SK-MEL-2 melanoma 87.7% | EKVX NSCLC 107% | SN12C renal 47.1% | UO-31 renal 78.3% | TK-10 renal 70.6% | ACHN renal 76.7% | A498 renal 128%
active: CAKI-1 renal -61.3% | CCRF-CEM leukemia -55.5% | MOLT-4 leukemia -31.7%

COc1ccc(NC2=C(Br)C(=O)C(C)=C(C)C2=O)cc1
inactive: SK-MEL-2 melanoma 92.4% | EKVX NSCLC 83.5% | SN12C renal 79.6% | UO-31 renal 74% | TK-10 renal 172% | ACHN renal 85.6% | CAKI-1 renal 94.9% | A498 renal 93.5%
active: CCRF-CEM leukemia -13.8% | MOLT-4 leukemia -9.34%

COc1ccc(C2C(N)=NNC2c2cccc(O)c2)cc1 (stereo not given)
inactive: SK-MEL-2 melanoma 87.6% | EKVX NSCLC 95.5% | SN12C renal 96.4% | UO-31 renal 83.7% | TK-10 renal 122% | ACHN renal 106% | CAKI-1 renal 88.7% | A498 renal 126% | CCRF-CEM leukemia 105% | MOLT-4 leukemia 96.7%

OC(COc1ccccc1Cl)CN1CCN(c2cccc(Cl)c2)CC1 (stereo not given)
inactive: SK-MEL-2 melanoma 106% | EKVX NSCLC 119% | SN12C renal 104% | UO-31 renal 83.1% | TK-10 renal 107% | ACHN renal 101% | CAKI-1 renal 99.1% | A498 renal 108% | CCRF-CEM leukemia 113% | MOLT-4 leukemia 107%

COc1ccc(/C=C/c2c(C(=O)/C=C/c3ccc(C(F)(F)F)cc3)c(C)nc3ccccc23)cc1
active: SK-MEL-2 melanoma -12.1% | EKVX NSCLC -18.7% | SN12C renal -42.9% | UO-31 renal -87.7% | TK-10 renal -14% | ACHN renal -94.3% | CAKI-1 renal -38% | A498 renal -66.3% | CCRF-CEM leukemia 7.64% | MOLT-4 leukemia 6.21%

COc1ccc(C2CC(c3ccc(Nc4ccnc5cc(Cl)ccc45)cc3)=NN2C=O)cc1 (stereo not given)
inactive: SK-MEL-2 melanoma 92.5% | EKVX NSCLC 68.2% | SN12C renal 64.4% | UO-31 renal 43.2% | TK-10 renal 91.2% | ACHN renal 48.5% | CAKI-1 renal 59.2% | A498 renal 101% | CCRF-CEM leukemia 14% | MOLT-4 leukemia 25.8%

COc1c(N2CC3CCCN(C(C)=O)C3C2)c(F)cc2c(=O)c(C(=O)N[C@H]3C(O)[C@@H](O)C(CO)O[C@H]3O)cn(C3CC3)c12 (stereo not given in full)
inactive: SK-MEL-2 melanoma 111% | EKVX NSCLC 103% | SN12C renal 98.9% | UO-31 renal 92.2% | TK-10 renal 105% | ACHN renal 105% | CAKI-1 renal 101% | A498 renal 103% | CCRF-CEM leukemia 105% | MOLT-4 leukemia 116%

Nc1nc2ccccc2c2c(=O)c3cc(F)ccc3sc12
inactive: SK-MEL-2 melanoma 110% | EKVX NSCLC 91.5% | SN12C renal 101% | UO-31 renal 91.3% | TK-10 renal 110% | ACHN renal 101% | CAKI-1 renal 107% | A498 renal 89.7% | CCRF-CEM leukemia 105% | MOLT-4 leukemia 101%
